Laboratory results reported in PubChem BioAssay.
Activity calls are given as the source filed them.
Also: test concentration not given here.

Assay: basal HepG2 mitochondrial membrane potential changes, profiling panel, cell-based, JC-1 fluorescence, 24 h, 100 nL compound (AID 1167)
Settings: higher = more signal
`COc1cc(NN2C(C(O)C3CCCCC3)C=CC3C(=O)N(c4ccccc4)C(=O)C32)cc(OC)c1OC` (stereo not drawn) gave a z-score of -1.08.
Work on `O=C(NCC(O)CO)[C@@]1(CCS(=O)(=O)c2ccccc2)COC(c2ccc(OCCCO)cc2)=N1` (stereo partly drawn) yielded a z-score of -0.341.
`NCCCCCNC(=O)[C@@H]1C[C@@H]2C(=O)N3CCC[C@H]3C(=O)N2[C@@H]1c1ccc(O)cc1` gave a z-score of -0.0437.
`CCCNC(=O)[C@@]1(Sc2ccc(C)cc2)CC(=O)N(C2CCCCC2)[C@@H]1c1ccc(CO)cc1I` showed a z-score of -0.478.
For `COC(=O)C1=CC(CCCO)=CC(C)N(Cc2cccc(OC(F)(F)F)c2)C=C1C(=O)OC` (stereo not drawn), the z-score was 1.12.
Work on `C=CCC(OC(C)=O)[C@@H]1[C@@H](N(Cc2ccc(-c3ccccc3)cc2)C(=O)c2ccc(C)cc2)c2cc(OCCCO)ccc2N1C(=O)Cc1ccc2ccccc2c1` (stereo partly drawn) yielded a z-score of 3.38.
For `CCCCCCCCCCC(O)C1C=CC2C(=O)N(c3ccccc3)C(=O)C2N1Nc1ccccc1F` (stereo not drawn), the z-score was -0.777.
With `CCOC(=O)C[C@H]1[C@H](OC(=O)c2ccc(-c3ccccc3)cc2)[C@@H](NC(=O)Cc2ccc(OC)cc2)c2cc(OCCCO)ccc2N1C(=O)Cc1ccc(OC)cc1` the z-score was 2.01.
In the case of `Cc1ccccc1C(O)C1C=CC2C(=O)NC(=O)C2N1Nc1ccc(Cl)cc1Cl` (stereo not drawn), the z-score is reported as -2.8.
`COCCOC(=O)N1C(=O)[C@@]2(c3cc(C#CCC(C(=O)OC)C(=O)OC)ccc31)[C@H](c1ccc(OCCO)cc1)N1[C@H](c3ccccc3)[C@H](c3ccccc3)OC(=O)[C@H]1[C@@H]2C(=O)Nc1nc2ccccc2s1` showed a z-score of -2.91.
Work on `O=C1C[C@@](C(=O)NCC(F)(F)F)(c2ccc([N+](=O)[O-])cc2)[C@@H](c2ccc(CO)cc2)N1CC12CC3CC(CC(C3)C1)C2` yielded a z-score of -1.09.
For `CCOC(=O)C[C@H]1[C@H](OC(=O)c2ccccc2-c2ccccc2)[C@@H](NC(=O)c2ccc3ccccc3n2)c2cc(OCCCO)ccc2N1C(=O)c1ccccc1`, the z-score was 0.549.
With `COCCOC(=O)N1C(=O)[C@@]2(c3cc(C#CCNC(N)=O)ccc31)[C@H](c1ccc(O)cc1)N1[C@H](c3ccccc3)[C@H](c3ccccc3)OC(=O)[C@H]1[C@@H]2C(=O)N1CCN(c2ncccn2)CC1` the z-score was -2.34.
With `C=CC[C@H](OC(=O)Nc1ccc(SC)cc1)c1ccc(OCCO)cc1` the z-score was -1.68.
Compound `C[C@]1(C(=O)O)c2ccccc2C(=O)N(Cc2ccc(OC(F)(F)F)cc2)[C@H]1c1ccc(CO)cc1` has a z-score of 0.248.
In the case of `CN(C)CCCCCCNC(=O)[C@@H]1C[C@@H]2C(=O)N[C@@H](CCCCN)C(=O)N2[C@@H]1c1ccc(O)cc1`, the z-score is reported as -0.695.
For `CC(C)C(=C=CC[C@@H](O)c1cccc(OCCO)c1)C[C@@H](O)c1ccccn1`, the z-score was -0.0286.
Compound `CCOC(=O)C1=CC[C@@H](c2ccccc2)N(S(=O)(=O)c2ccc(C)cc2)[C@H]1c1cccc(OC)c1` has a z-score of 2.94.
In the case of `CC(C)=CCCC(C)=CC(O)C1C=CC2C(=O)N(c3ccccc3)C(=O)C2N1Nc1ccccc1F` (stereo not drawn), the z-score is reported as -0.143.
Compound `C=CCC(OC(C)=O)[C@@H]1[C@@H](N(Cc2ccc(-c3cccc(C(F)(F)F)c3)o2)C(=O)Cc2ccc(OC)cc2)c2cc(OCCCO)ccc2N1C(=O)Cc1ccc2ccccc2c1` (stereo partly drawn) has a z-score of 1.94.
Work on `NC(=O)NCC#Cc1ccc2c(c1)[C@]1(C(=O)N2)[C@H](C(=O)N2CCN(c3ncccn3)CC2)[C@H]2C(=O)O[C@H](c3ccccc3)[C@H](c3ccccc3)N2[C@@H]1c1ccc(OCCO)cc1` yielded a z-score of -1.95.
In the case of `COCCOC(=O)N1C(=O)[C@@]2(c3cc(C#CC4=CCCCC4)ccc31)[C@H](c1ccc(O)cc1)N1[C@H](c3ccccc3)[C@H](c3ccccc3)OC(=O)[C@H]1[C@@H]2C(=O)NC[C@H](O)c1ccccc1`, the z-score is reported as -1.83.
With `COCC(=C=CC[C@@H](O)c1cccc(OCCO)c1)CCO` the z-score was 0.00786.
For `Cc1ccc(S[C@]2(C(=O)NC(C)C)CC(=O)N(C(C)C)[C@@H]2c2ccc(CO)cc2I)cc1`, the z-score was 1.09.
In the case of `O=C1O[C@H](c2ccccc2)[C@H](c2ccccc2)N2[C@H]1[C@@H](C(=O)N1CCCCCCC1)[C@]1(C(=O)Nc3ccc(C#CC4(O)CCCCCC4)cc31)[C@H]2c1ccc(O)cc1`, the z-score is reported as -0.806.

Assay: basal 3T3-L1 adipocyte mitochondrial potential changes, profiling panel, cell-based, JC-1 fluorescence, 3T3-L1 adipocytes, 24 h, 100 nL compound (AID 1168)
Settings: JC-1 mitochondrial fluorescence, higher = more signal, called active from +8 up or from −8 down
With `COCC(=C=CC[C@H](O)c1cccc(OCCO)c1)C[C@H](O)COCc1ccccc1` the z-score was -0.3 (inactive).
For `C=CCOC(=O)[C@H]1[C@@H]2C(=O)O[C@@H](c3ccccc3)[C@@H](c3ccccc3)N2[C@@H](c2ccc(OCCOC(=O)[C@H]3C[C@H]4C(=O)N[C@@H](CCCCNC(C)=O)C(=O)N4[C@H]3c3cccc(OCCO)c3)cc2)[C@]12C(=O)Nc1ccc(I)cc12`, the z-score was 0.622 (inactive).
For `Cc1c(NC(=O)/C(C#N)=C/c2ccccc2Cl)c(=O)n(-c2ccccc2)n1C`, the z-score was 1.14 (inactive).
For `C=C(C(=O)CC[C@@H](OC(=O)c1ccccc1-c1ccccc1C(=O)O)c1ccccc1OCCO)C(C)C`, the z-score was 0.758 (inactive).
With `COc1ccc([Si](C)(C)[C@@H]2[C@@H](CC(=O)N3Cc4ccccc4C[C@H]3CO)O[C@]3(C(=O)N(Cc4ccc(N5CCC5=O)cc4)c4ccccc43)[C@H]2C)cc1` the z-score was 1.37 (inactive).
With `C=C[C@@H](OC)[C@H](OC(=O)Nc1ccc(OC)cc1)c1ccc(OC)c(O)c1` the z-score was 0.141 (inactive).
With `CCOC(=O)C1=CCC(c2ccco2)N(S(=O)(=O)c2ccc(C)cc2)C1` (stereo not drawn) the z-score was -1.32 (inactive).
For `C=CCNC(=O)[C@H]1[C@@H]2C(=O)O[C@@H](c3ccccc3)[C@@H](c3ccccc3)N2[C@@H](c2ccc(OCCO)cc2)[C@]12C(=O)N(C(=O)OCCOC)c1ccc(C#Cc3ccc(OC)cc3)cc12`, the z-score was 3.09 (inactive).
For `CN1C=C(C(=O)OCCS(C)(=O)=O)C(C(=O)OCCS(C)(=O)=O)=CC(c2ccc(CO)cc2)=CC1c1cccs1` (stereo not drawn), the z-score was -0.345 (inactive).
With `COC(=O)C1N=C(c2ccc(OCCCO)cc2)N(c2ccccc2)O1` (stereo not drawn) the z-score was -0.407 (inactive).
For `CC(C)N1CC=CC23O[C@@H]4/C=C\CCCOC(=O)C4[C@H]2C(=O)N(CCCCCCO)[C@@H]3C1=O` (stereo partly drawn), the z-score was -0.0751 (inactive).
In the case of `COc1cc(NN2C(C(O)C3CCCCC3)C=CC3C(=O)N(c4ccccc4)C(=O)C32)cc(OC)c1OC` (stereo not drawn), the z-score is reported as 0.0506 (inactive).
For `O=C(NCC(O)CO)[C@@]1(CCS(=O)(=O)c2ccccc2)COC(c2ccc(OCCCO)cc2)=N1` (stereo partly drawn), the z-score was -0.834 (inactive).
In the case of `NCCCCCNC(=O)[C@@H]1C[C@@H]2C(=O)N3CCC[C@H]3C(=O)N2[C@@H]1c1ccc(O)cc1`, the z-score is reported as -0.645 (inactive).
In the case of `CCCNC(=O)[C@@]1(Sc2ccc(C)cc2)CC(=O)N(C2CCCCC2)[C@@H]1c1ccc(CO)cc1I`, the z-score is reported as -0.764 (inactive).
For `COC(=O)C1=CC(CCCO)=CC(C)N(Cc2cccc(OC(F)(F)F)c2)C=C1C(=O)OC` (stereo not drawn), the z-score was 0.612 (inactive).
For `C=CCC(OC(C)=O)[C@@H]1[C@@H](N(Cc2ccc(-c3ccccc3)cc2)C(=O)c2ccc(C)cc2)c2cc(OCCCO)ccc2N1C(=O)Cc1ccc2ccccc2c1` (stereo partly drawn), the z-score was 0.144 (inactive).
With `CCCCCCCCCCC(O)C1C=CC2C(=O)N(c3ccccc3)C(=O)C2N1Nc1ccccc1F` (stereo not drawn) the z-score was -0.45 (inactive).
In the case of `CCOC(=O)C[C@H]1[C@H](OC(=O)c2ccc(-c3ccccc3)cc2)[C@@H](NC(=O)Cc2ccc(OC)cc2)c2cc(OCCCO)ccc2N1C(=O)Cc1ccc(OC)cc1`, the z-score is reported as 0.262 (inactive).
For `Cc1ccccc1C(O)C1C=CC2C(=O)NC(=O)C2N1Nc1ccc(Cl)cc1Cl` (stereo not drawn), the z-score was -0.879 (inactive).
With `COCCOC(=O)N1C(=O)[C@@]2(c3cc(C#CCC(C(=O)OC)C(=O)OC)ccc31)[C@H](c1ccc(OCCO)cc1)N1[C@H](c3ccccc3)[C@H](c3ccccc3)OC(=O)[C@H]1[C@@H]2C(=O)Nc1nc2ccccc2s1` the z-score was 0.578 (inactive).
With `O=C1C[C@@](C(=O)NCC(F)(F)F)(c2ccc([N+](=O)[O-])cc2)[C@@H](c2ccc(CO)cc2)N1CC12CC3CC(CC(C3)C1)C2` the z-score was -1.29 (inactive).
With `CCOC(=O)C[C@H]1[C@H](OC(=O)c2ccccc2-c2ccccc2)[C@@H](NC(=O)c2ccc3ccccc3n2)c2cc(OCCCO)ccc2N1C(=O)c1ccccc1` the z-score was -0.178 (inactive).
In the case of `COCCOC(=O)N1C(=O)[C@@]2(c3cc(C#CCNC(N)=O)ccc31)[C@H](c1ccc(O)cc1)N1[C@H](c3ccccc3)[C@H](c3ccccc3)OC(=O)[C@H]1[C@@H]2C(=O)N1CCN(c2ncccn2)CC1`, the z-score is reported as 0.703 (inactive).
For `C=CC[C@H](OC(=O)Nc1ccc(SC)cc1)c1ccc(OCCO)cc1`, the z-score was -0.313 (inactive).
With `C[C@]1(C(=O)O)c2ccccc2C(=O)N(Cc2ccc(OC(F)(F)F)cc2)[C@H]1c1ccc(CO)cc1` the z-score was -1.18 (inactive).
In the case of `CN(C)CCCCCCNC(=O)[C@@H]1C[C@@H]2C(=O)N[C@@H](CCCCN)C(=O)N2[C@@H]1c1ccc(O)cc1`, the z-score is reported as -0.625 (inactive).
For `CC(C)C(=C=CC[C@@H](O)c1cccc(OCCO)c1)C[C@@H](O)c1ccccn1`, the z-score was -0.425 (inactive).
For `CCOC(=O)C1=CC[C@@H](c2ccccc2)N(S(=O)(=O)c2ccc(C)cc2)[C@H]1c1cccc(OC)c1`, the z-score was -0.293 (inactive).
For `CC(C)=CCCC(C)=CC(O)C1C=CC2C(=O)N(c3ccccc3)C(=O)C2N1Nc1ccccc1F` (stereo not drawn), the z-score was -0.507 (inactive).
For `C=CCC(OC(C)=O)[C@@H]1[C@@H](N(Cc2ccc(-c3cccc(C(F)(F)F)c3)o2)C(=O)Cc2ccc(OC)cc2)c2cc(OCCCO)ccc2N1C(=O)Cc1ccc2ccccc2c1` (stereo partly drawn), the z-score was -0.3 (inactive).
In the case of `NC(=O)NCC#Cc1ccc2c(c1)[C@]1(C(=O)N2)[C@H](C(=O)N2CCN(c3ncccn3)CC2)[C@H]2C(=O)O[C@H](c3ccccc3)[C@H](c3ccccc3)N2[C@@H]1c1ccc(OCCO)cc1`, the z-score is reported as 1.54 (inactive).
In the case of `COCCOC(=O)N1C(=O)[C@@]2(c3cc(C#CC4=CCCCC4)ccc31)[C@H](c1ccc(O)cc1)N1[C@H](c3ccccc3)[C@H](c3ccccc3)OC(=O)[C@H]1[C@@H]2C(=O)NC[C@H](O)c1ccccc1`, the z-score is reported as 2.04 (inactive).
